Shown are actives, neighbours in structure and some others; about 13% of the full set was active somewhere.
USP17 inh: inhibitors of human USP17 deubiquitinase. A8MUK1. purified USP17, Ub-rhodamine cleavage fluorescence, 3 h. inhibition, % at 50 µM. 6.5% of 47,000 active
USP30 block: inhibitors of human USP30 deubiquitinase | Q70CQ3 | purified USP30, Ub-rhodamine cleavage fluorescence | inhibition, % at 25 µM | 5.3% of 47,000 active | AID 1645860
USP8 inh: human USP8 deubiquitinase inhibition; P40818; purified USP8, Ub-rhodamine cleavage fluorescence, 30 min; inhibition, % at 20 µM; 4.2% of 47,000 active; AID 1645853
USP10 block: inhibitors of human USP10 deubiquitinase | AID 1645856 | purified USP10, Ub-rhodamine fluorescence, 60 min | 1.1% of 47,000 active | inhibition, % at 20 µM | Q14694
USP28 block: human USP28 deubiquitinase inhibition; inhibition, % at 25 µM; AID 1645857; 3% of 47,000 active; purified USP28, Ub-rhodamine cleavage fluorescence, 30 min; Q96RU2
The depositor's hits bear a star; / = no result given. Rule as the data show it: active = inhibition above about 30%; inactive = the rest.

SMILES | USP17 inh | USP30 block | USP8 inh | USP10 block | USP28 block
Cc1ccc(N2CC(C(=O)N3CCC(c4noc(-c5ccccc5)n4)CC3)CC2=O)cc1C (stereo unspecified) | 9.1 | 20.9 | 23.3 | 3.1 | 8.0
Cc1nn(-c2ccccc2)c2c1nc(CCC(=O)NCc1ccccc1F)c(=O)n2C | 12.8 | 42.8* | -10.4 | 0.0 | 14.0
Cc1cc(C)n(-c2nnc(NCc3ccc(Cl)cc3)nn2)n1 | 27.2 | 25.3 | 45.2* | 2.3 | 19.0
Cn1c(=O)c2cn3c(c2n(C)c1=O)C(c1cccc(F)c1F)Nc1ccccc1-3 (stereo unspecified) | 1.0 | / | -0.9 | -0.6 | /
O=C(C1CCC1)N1CCn2ncnc2C1 | 26.6 | 26.2 | 14.9 | 2.3 | 13.0
Cc1ccc(CNC(=O)C2CCCN(c3ccc4nncn4n3)C2)cc1 (stereo unspecified) | -1.1 | -8.5 | 1.8 | -1.3 | -0.5
COc1c(C(=O)N2CCN(c3ccnc(N4CCC(OC)CC4)n3)CC2)ccc2ccccc12 | -17.1 | -9.3 | -4.2 | -3.3 | -29.9
Cc1ccc(NC(=O)NCCN2CCc3ccccc3C2)cc1 | 4.6 | 16.2 | 5.4 | 1.7 | 24.4
NC(=O)CCNC(=O)c1cnc2n1CC(c1cccc(C(F)(F)F)c1)CC2 (stereo unspecified) | 0.5 | 23.5 | 2.5 | 1.8 | 1.1
CC(=O)Nc1ccc(-n2cnc(C(=O)N3CCCC(C)C3)c2)nc1 (stereo unspecified) | 11.1 | 41.2* | 15.1 | -0.2 | 6.5
CC1CCCCN1c1nc(F)c2c(c1F)S(=O)(=O)CCN2Cc1cccnc1 (stereo unspecified) | 35.4* | -35.6 | 69.8* | -4.5 | -10.2
O=C(COC(=O)C(c1ccccc1)c1ccccc1)NCc1ccccc1 | 24.8 | 33.7* | 7.1 | 15.0 | 21.2
Cc1ccccc1Cn1cccc(-c2nc(C3CC3)no2)c1=O | 4.3 | -2.1 | 6.8 | -0.3 | 37.9*
Cc1ccc2[nH]c(=O)c(-c3noc(-c4cccnc4)n3)cc2c1 | -23.5 | -237.1 | -3.2 | -2.1 | -41.6
CCc1cccc(NC(=O)CCc2nc3c(C)nn(-c4ccccc4)c3n(C)c2=O)c1 | 48.0* | -6.9 | -1.0 | 13.2 | -4.5
COc1ccc(CC(=O)OCC(=O)N2c3ccccc3NC(=O)C2(C)C)cc1 | 34.2* | -12.2 | 32.9* | 9.4 | 13.2
Cc1nc(SCC(=O)Nc2ccc(C)c(C)c2)c2oc3ccccc3c2n1 | 36.0* | 11.9 | 1.4 | 0.0 | 6.5
CN(C(=O)CSc1nnc2c(Cl)cc(Cl)cn12)c1ccccc1 | 5.7 | -0.3 | -10.3 | -3.4 | 5.4
COc1ccc(-c2nc(-c3ccc(OC)cc3)c(S(=O)(=O)CC(=O)Nc3ccc(F)cc3)[nH]2)cc1 | -1.6 | 30.0* | -7.3 | 10.4 | -18.8
CCOc1ccc(-n2c(C)c3c(C)nn4cc(-c5ccccc5)cc4c3c2C)cc1 | 30.7* | 31.6* | 29.0 | 9.3 | 8.5
O=C(NCCCO)c1cc(-c2ccn(C3CCCC3)n2)n2ccccc12 | -85.1 | -451.2 | -93.6 | -8.6 | -96.5
COc1cc(OC)c2c(C)c(CC(=O)NCCc3c[nH]c4ccccc34)c(=O)oc2c1 | 33.3* | -1.3 | 6.0 | 5.2 | -9.5
COc1ccccc1CNC(=O)c1[nH]cnc1C(=O)NCCc1c[nH]c2ccccc12 | -15.9 | -0.8 | -142.0 | 5.7 | 0.5
O=C(Nc1ccc2ccccc2n1)c1ccc(Cl)cc1 | 30.1* | 62.5* | 59.2* | 11.8 | 12.4
CCc1ccc(OCc2nnc(SCC(=O)NC3CCS(=O)(=O)C3)n2C(C)c2ccccc2)cc1 (stereo unspecified) | -2.8 | -21.3 | -5.5 | -4.9 | 2.0
SMILES | USP17 inh | USP30 block | USP8 inh | USP10 block | USP28 block
O=c1[nH]c(C2CCN(S(=O)(=O)c3ccc(S(=O)(=O)NC4CC4)cc3)CC2)nc2c1nnn2Cc1cccc(F)c1 | 11.0 | -30.1 | -65.7 | 5.0 | 11.0
c1ccc(Cc2nn3c(-c4ccncc4)nnc3c3ccccc23)cc1 | 48.8* | 36.0* | 22.6 | 4.2 | 0.7
Cc1cccc(C(=O)Nc2nnc3n2CCCS3)c1 | -2.4 | 12.9 | -22.8 | 1.9 | 26.6
O=C(Nc1ccc2c(c1)OCCO2)N1CCC2(CC1)Nc1ccccc1-n1cccc12 | 14.1 | 21.5 | 0.3 | 4.6 | 19.3
CCC(=O)N1CCCc2ccc(NC(=O)c3ccccc3OC)cc21 | -8.4 | 8.6 | 0.7 | 2.9 | 11.4
O=C(Cn1ccc2ccn(Cc3ccccc3)c2c1=O)Nc1ccccc1Cl | 33.5* | 9.8 | 77.2* | 26.5 | 8.3
Cc1c(-c2ccccc2)oc2c(C(=O)OCC(=O)Nc3ccccc3F)cccc2c1=O | 67.4* | 4.4 | 2.8 | 8.2 | 1.4

High-throughput results: PubChem BioAssay, Buhrlage Lab, Dana-Farber Cancer Institute and Novartis Institutes for BioMedical Research (Cambridge, Mass)
